Parameters in all cases: scale not given: direction of the effect not stated beside the values
Assay [1] has as its target Protein translocase subunit SecA (Escherichia coli (strain K12)) (UniProt P10408). As to the kind of experiment: Assay to Identify E. coli SecA ATPase Inhibitors. It counts as functional. Conditions: 30 µM.
For assay [2], the target named is T1, Ubiquitin-activating enzyme e1, putative (Leishmania donovani (strain BPK282A1)) (UniProt E9BSI1).
T1 sequence (whole entry): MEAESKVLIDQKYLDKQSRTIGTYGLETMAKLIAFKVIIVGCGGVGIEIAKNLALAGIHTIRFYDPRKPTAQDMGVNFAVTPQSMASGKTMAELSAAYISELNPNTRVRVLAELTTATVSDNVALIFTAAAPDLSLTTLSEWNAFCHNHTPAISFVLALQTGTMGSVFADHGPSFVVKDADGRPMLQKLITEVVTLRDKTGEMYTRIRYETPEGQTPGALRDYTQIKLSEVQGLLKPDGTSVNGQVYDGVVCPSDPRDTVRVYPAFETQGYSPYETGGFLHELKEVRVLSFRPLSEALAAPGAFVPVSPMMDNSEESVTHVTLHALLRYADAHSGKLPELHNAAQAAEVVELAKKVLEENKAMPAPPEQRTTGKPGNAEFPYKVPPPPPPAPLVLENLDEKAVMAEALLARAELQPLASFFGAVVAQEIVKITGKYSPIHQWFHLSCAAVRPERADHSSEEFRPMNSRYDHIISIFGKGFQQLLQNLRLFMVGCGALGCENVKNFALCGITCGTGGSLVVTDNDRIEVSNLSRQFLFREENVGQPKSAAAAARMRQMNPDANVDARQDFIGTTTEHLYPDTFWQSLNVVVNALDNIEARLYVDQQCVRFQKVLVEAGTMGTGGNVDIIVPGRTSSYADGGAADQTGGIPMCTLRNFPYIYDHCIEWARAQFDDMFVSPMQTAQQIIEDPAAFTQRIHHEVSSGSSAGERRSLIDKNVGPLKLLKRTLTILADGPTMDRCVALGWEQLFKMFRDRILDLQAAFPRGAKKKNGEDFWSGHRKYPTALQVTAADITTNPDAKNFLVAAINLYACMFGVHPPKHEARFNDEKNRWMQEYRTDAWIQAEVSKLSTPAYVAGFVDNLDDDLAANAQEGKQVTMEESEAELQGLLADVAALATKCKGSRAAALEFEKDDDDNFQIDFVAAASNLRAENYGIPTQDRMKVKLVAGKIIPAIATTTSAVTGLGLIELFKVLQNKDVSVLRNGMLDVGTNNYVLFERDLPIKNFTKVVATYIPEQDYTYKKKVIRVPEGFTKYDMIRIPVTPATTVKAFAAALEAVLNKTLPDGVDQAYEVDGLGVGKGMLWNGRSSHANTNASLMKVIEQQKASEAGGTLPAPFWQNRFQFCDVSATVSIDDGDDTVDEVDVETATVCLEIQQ
Briefly: Leishmania donovani Ubiquitin Activating Enzyme (LdE1). Type of assay: functional. To be noted: 30 µM.

In assay [3] the target is AMP-activated protein kinase, AMPK (Homo sapiens) (UniProt P54646+O43741+P54619+Q9UGJ0+Q9Y478+Q13131+Q9UGI9). Briefly: AMP-dependent Kinase enzyme assay. An in vitro enzyme assay that detects ADP turnover that is directly proportional to AMPK activity. This uses naive AMPK that is activated during the assay with MK-8722. Type of assay: functional. Conditions: 30 µM.
Assay [4] concerns the target Sialic acid-binding Ig-like lectin 9 (Homo sapiens) (UniProt Q9Y336). Briefly: Hs-Siglec9 ALPHAscreen SOP 20170721. To be noted: 10 µM. Background: Bead proximity is the source of the signal in Alpha formats.
The next assay has as its system Trypanosoma cruzi. Briefly: Trypanosoma cruzi phosphomannomutase and mannose-1-phosphate guanylyltransferase assay. Type of assay: functional. To be noted: 10 µM.
For assay [5], the target named is T2, Arginase-2, mitochondrial (Homo sapiens) (UniProt P78540).
T2 sequence (whole entry): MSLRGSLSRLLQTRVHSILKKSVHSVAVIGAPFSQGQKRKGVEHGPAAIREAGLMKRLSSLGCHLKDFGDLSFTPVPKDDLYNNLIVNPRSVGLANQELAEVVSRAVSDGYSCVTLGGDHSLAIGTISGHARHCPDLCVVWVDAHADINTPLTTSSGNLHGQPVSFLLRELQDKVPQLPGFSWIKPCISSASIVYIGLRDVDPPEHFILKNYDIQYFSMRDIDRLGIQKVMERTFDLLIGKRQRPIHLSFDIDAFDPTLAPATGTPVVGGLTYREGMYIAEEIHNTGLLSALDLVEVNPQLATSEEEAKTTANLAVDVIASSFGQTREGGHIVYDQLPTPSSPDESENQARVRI
As to the kind of experiment: in vitro enzyme assay to detect the production of urea directly proportional to the activity of Arginase II. Further: in the data most compounds retested in dose-response had high values. To be noted: 33.3 µM. Type of assay: functional.

The target of assay [6] is T3, Proteasome subunit beta (Trypanosoma cruzi) (UniProt O96673).
T3 sequence (whole entry): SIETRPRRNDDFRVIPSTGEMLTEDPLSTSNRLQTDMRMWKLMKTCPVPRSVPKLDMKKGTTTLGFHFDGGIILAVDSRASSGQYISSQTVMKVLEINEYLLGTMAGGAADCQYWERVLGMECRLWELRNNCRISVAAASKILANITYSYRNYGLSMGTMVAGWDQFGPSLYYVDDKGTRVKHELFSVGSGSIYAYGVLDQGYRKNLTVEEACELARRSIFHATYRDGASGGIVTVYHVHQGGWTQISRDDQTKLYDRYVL
Briefly: Trypanosoma cruzi proteasome chymotrypsin-like activity (TcProtChymo) assay. Further: in the data most compounds retested in dose-response had high values. It counts as functional. Conditions: 9.37 µM.

For a further assay, the species on record is Homo sapiens. As to the kind of experiment: To identify inhibition of the IFN signalling (Jak-Stat) pathway via expression of an eGFP reporter gene under the control of an IFN-stimulated response element (ISRE) containing MxA promoter. Type of assay: functional. To be noted: 30 µM. (In general: Reporter assays use an easily measured gene product as a stand-in for the process of interest.)

The target in assay [7] is T4, Tyrosyl-tRNA synthetase, putative (Trypanosoma cruzi (strain CL Brener)) (UniProt Q4DSP6).
T4 sequence (whole entry): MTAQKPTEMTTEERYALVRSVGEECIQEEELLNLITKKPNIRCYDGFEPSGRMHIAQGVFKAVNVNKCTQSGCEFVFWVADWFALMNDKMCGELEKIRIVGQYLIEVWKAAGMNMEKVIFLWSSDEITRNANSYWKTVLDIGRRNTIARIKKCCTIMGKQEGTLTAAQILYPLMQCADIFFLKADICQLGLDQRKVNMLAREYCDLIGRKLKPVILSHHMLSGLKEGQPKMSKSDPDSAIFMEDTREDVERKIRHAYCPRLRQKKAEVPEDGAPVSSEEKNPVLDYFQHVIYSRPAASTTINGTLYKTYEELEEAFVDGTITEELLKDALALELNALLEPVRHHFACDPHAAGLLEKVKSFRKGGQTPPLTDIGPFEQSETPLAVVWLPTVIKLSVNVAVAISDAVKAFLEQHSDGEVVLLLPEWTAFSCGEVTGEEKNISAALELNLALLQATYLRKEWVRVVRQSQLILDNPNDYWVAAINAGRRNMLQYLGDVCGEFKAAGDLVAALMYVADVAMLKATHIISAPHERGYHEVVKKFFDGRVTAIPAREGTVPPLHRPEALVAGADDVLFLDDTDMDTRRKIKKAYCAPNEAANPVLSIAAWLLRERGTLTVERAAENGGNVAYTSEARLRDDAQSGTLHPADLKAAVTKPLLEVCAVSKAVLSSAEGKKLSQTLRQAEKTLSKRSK
As to the kind of experiment: Trypanosoma cruzi tyrosyl tRNA synthetase (TcYRS) _High Tyrosine SOP. Further: in the data most compounds retested in dose-response had high values. Type of assay: functional. Conditions: 30 µM.

For assay [8], the target named is T4, Tyrosyl-tRNA synthetase, putative (Trypanosoma cruzi (strain CL Brener)). Briefly: Trypanosoma cruzi tyrosyl tRNA synthetase (TcYRS) SOP. Type of assay: functional. Conditions: 30 µM.
The target in assay [9] is Chromo domain-containing protein 1 (Saccharomyces cerevisiae (strain ATCC 204508 / S288c) (Baker's yeast)) (UniProt P32657). As to the kind of experiment: ScCHD-1 Enzyme Inhibition Assay. Further: in the data most compounds retested in dose-response had high values. Type of assay: functional. To be noted: 30 µM.

For some of these results: Entries with a potency or affinity are not part of this list.

Chain of Chromo domain-containing protein 1 (Saccharomyces cerevisiae (strain ATCC 204508 / S288c) (Baker's yeast)) (P32657 whole entry, the tested form may be a part): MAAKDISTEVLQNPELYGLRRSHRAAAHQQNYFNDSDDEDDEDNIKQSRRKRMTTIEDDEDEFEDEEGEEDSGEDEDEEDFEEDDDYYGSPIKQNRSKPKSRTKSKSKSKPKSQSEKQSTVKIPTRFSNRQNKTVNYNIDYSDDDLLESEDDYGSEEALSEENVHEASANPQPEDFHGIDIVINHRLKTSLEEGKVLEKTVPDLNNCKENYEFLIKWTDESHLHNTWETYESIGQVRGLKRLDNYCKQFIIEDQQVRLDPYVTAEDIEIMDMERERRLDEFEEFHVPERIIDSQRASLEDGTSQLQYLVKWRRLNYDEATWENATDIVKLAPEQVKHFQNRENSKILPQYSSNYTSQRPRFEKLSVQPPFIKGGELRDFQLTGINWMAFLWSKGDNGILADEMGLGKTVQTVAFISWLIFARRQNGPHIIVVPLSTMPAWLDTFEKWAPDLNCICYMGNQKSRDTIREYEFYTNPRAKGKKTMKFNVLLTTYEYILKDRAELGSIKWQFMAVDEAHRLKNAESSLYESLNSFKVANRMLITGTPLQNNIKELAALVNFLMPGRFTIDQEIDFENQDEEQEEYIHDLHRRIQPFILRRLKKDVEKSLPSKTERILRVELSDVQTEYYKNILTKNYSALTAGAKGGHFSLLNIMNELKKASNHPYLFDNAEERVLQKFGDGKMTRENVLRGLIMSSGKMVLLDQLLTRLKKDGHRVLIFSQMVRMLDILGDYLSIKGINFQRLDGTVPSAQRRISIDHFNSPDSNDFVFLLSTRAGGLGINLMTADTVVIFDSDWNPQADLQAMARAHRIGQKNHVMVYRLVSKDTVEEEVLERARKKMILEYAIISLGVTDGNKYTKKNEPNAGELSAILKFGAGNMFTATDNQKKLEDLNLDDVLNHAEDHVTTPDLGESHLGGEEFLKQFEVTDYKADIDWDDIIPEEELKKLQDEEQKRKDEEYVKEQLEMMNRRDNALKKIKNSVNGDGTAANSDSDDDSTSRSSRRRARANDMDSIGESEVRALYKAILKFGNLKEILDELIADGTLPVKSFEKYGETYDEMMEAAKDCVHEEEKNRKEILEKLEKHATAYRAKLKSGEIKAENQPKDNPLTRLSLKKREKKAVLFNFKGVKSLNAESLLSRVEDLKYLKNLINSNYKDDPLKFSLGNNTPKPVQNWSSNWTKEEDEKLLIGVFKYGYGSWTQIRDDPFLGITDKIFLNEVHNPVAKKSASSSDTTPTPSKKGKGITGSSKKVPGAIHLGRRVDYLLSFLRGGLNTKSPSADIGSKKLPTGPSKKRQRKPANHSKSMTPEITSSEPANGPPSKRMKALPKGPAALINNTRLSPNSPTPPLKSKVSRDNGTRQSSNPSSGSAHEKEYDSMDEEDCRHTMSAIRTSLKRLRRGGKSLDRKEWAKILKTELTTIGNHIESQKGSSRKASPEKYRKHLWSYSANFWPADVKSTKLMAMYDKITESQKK
Chain of Sialic acid-binding Ig-like lectin 9 (Homo sapiens) (Q9Y336 whole entry): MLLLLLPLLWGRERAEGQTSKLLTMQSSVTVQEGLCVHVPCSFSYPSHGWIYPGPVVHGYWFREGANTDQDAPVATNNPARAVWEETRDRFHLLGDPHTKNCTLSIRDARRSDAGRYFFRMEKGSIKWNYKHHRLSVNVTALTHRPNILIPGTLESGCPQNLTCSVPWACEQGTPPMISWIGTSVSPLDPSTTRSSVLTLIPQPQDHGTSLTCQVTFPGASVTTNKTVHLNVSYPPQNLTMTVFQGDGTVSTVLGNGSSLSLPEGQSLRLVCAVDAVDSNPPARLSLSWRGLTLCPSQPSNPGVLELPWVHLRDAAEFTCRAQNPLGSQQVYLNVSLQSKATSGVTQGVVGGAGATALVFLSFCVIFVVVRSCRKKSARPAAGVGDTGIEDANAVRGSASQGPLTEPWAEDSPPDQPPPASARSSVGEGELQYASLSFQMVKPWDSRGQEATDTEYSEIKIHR
Chain of Protein translocase subunit SecA (Escherichia coli (strain K12)) (P10408 whole entry): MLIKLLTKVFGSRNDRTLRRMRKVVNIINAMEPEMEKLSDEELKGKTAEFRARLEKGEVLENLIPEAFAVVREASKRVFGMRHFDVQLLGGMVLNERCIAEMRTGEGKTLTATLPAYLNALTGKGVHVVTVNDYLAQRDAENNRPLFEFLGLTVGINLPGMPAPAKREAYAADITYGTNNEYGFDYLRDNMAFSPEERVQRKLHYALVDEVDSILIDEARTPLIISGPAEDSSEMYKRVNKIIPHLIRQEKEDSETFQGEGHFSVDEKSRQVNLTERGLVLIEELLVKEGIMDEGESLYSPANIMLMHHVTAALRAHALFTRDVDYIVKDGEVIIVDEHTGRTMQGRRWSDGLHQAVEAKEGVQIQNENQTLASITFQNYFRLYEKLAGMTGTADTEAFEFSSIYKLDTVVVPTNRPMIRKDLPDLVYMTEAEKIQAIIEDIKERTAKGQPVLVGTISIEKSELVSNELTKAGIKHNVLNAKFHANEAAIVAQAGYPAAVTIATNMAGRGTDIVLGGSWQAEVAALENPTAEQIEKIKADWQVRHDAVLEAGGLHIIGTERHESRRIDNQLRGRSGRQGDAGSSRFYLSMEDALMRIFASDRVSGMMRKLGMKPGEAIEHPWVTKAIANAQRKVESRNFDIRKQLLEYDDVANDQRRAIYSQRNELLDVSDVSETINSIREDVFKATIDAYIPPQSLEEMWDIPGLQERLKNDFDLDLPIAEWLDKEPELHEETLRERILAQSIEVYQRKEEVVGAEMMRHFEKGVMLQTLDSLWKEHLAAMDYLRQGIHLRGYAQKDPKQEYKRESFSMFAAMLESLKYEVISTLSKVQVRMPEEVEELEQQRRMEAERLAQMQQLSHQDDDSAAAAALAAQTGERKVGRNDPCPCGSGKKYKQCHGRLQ

Turning to `Cc1cc(F)ccc1OC1(C(=O)O)CCN(Cc2cccnc2N)CC1`, the Percent Effect is -6.33% in [1]; 5.33% in assay [2]; -1.53% in [3]; 2.08% in assay [4]; -3.02% with Trypanosoma cruzi; -0.521% in [5]. The Percent Effect in assay [6] is 5.93%; in the assay listed under Homo sapiens it was 0.568%; in assay [7], 6.01%; in assay [8], 11.1%; in [9], 1.09%.

For the compound `CSCC[C@H](N)C(=O)NCc1cc2n(n1)CCCN(C1CCCCC1)C2`, the Percent Effect in assay [1] is -0.291%; in assay [2], 12.5%; in [3], -5.04%; in assay [4] it was 5.09%; with Trypanosoma cruzi it was 4.37%; in assay [5], 36.2%. Further, the Percent Effect in assay [6] is 13.7%; in the assay filed under Homo sapiens, 2.41%; in assay [7], 4.21%; in assay [8] it was 12.8%; in [9], -3.52%.

On to `CNc1cc(N2CCCC2CNCc2ccccn2)ncn1` (stereo unspecified), for which the Percent Effect was -1.73% in assay [1]; 13.5% in assay [2]; -11.7% in [3]; -3.49% in assay [4]; -2.93% in the assay with Trypanosoma cruzi; -2.08% in assay [5]. Moreover, the Percent Effect in assay [6] was 16%; in the assay filed under Homo sapiens, 24.8%; in assay [7], 11.9%; in assay [8], 11%; in assay [9], 26.6%.

Take `O=C(CCCc1ncc(-c2ccccc2)o1)N1CCN(CCO)CC1`: the Percent Effect in assay [1] was -2.7%; in assay [2], 20.2%; in [3] it was 6.12%; in assay [4], -6.16%; in the assay on Trypanosoma cruzi, -1.04%; in [5] it was 3.04%. Also, the Percent Effect in [6] was 14.2%; in the assay filed under Homo sapiens it was 6.15%; in assay [7] it was 4.43%; in assay [8] it was 13.9%; in [9], -3.58%.

Take `O=C(C1=CCCC1)N1CCO[C@H]2[C@@H](OCC3CC3)CC[C@@H]21`: the Percent Effect in assay [1] is -3.62%; in [2] it was 18.7%; in [3], -4.28%; in assay [4], -6.26%; with Trypanosoma cruzi it was 2.51%; in assay [5], -51.1%. For the same compound, the Percent Effect in assay [6] was 18.3%; in the assay filed under Homo sapiens, -0.0365%; in [7], 5.21%; in [8], 22.5%; in [9], -7.27%.

In the case of `C=C(Cl)CN1CCC(C(=O)c2cc(F)ccc2F)CC1`, the Percent Effect was -2.54% in assay [1]; -13.2% in assay [2]; 5.79% in assay [3]; -1.3% in [4]; 4.32% in the assay with Trypanosoma cruzi; -0.766% in [5]. Further, the Percent Effect in [6] is -1.67%; in the assay listed under Homo sapiens, 5.08%; in [7], 0.49%; in [8], 4.88%; in assay [9], 6.62%.

Regarding `Cc1cnc(CN(C)C2CCN(CC(=O)Nc3c(C)n[nH]c3C)C2)o1` (stereo unspecified), the Percent Effect was 3.19% in [1]; 20.2% in [2]; 14.2% in [3]; -1.23% in [4]; -9.54% in the assay with Trypanosoma cruzi; 6.84% in assay [5]. Also, the Percent Effect was 6.63% in [6]; 33.5% in the assay filed under Homo sapiens; 5.42% in assay [7]; 8.86% in assay [8]; -4.79% in assay [9].

Consider `CCn1cnnc1C1CCN(C(=O)c2ccc(Cl)s2)CC1`, for which the Percent Effect was -3.49% in assay [1]; 17.7% in assay [2]; 1.65% in assay [3]; 2.56% in assay [4]; -0.661% with Trypanosoma cruzi; 2.66% in assay [5]. Moreover, the Percent Effect in assay [6] is 5.98%; in the assay listed under Homo sapiens, -19.1%; in assay [7] it was 4.43%; in [8], 11.4%; in [9], -3.04%.

Consider `CCN1CCCC1CN(CCN(C)C)S(=O)(=O)c1cccc(C#N)c1` (stereo unspecified), for which the Percent Effect in assay [1] was -5.4%; in [2], 13.7%; in assay [3] it was 3.08%; in assay [4], 5.43%; in the assay on Trypanosoma cruzi it was 6.27%; in assay [5], 4.09%. Also, the Percent Effect is 8.16% in assay [6]; 0.578% in the assay filed under Homo sapiens; 4.3% in assay [7]; 10% in [8]; -4.67% in assay [9].

For `COc1cccc(CNC(=O)CC2CSc3ncc(C)c(=O)n32)c1` (stereo unspecified), the Percent Effect in [1] was -1.02%; in assay [2], 15.6%; in assay [3], 31.4%; in [4], -9.59%; in the assay with Trypanosoma cruzi, -5.03%; in [5] it was 3.23%. Besides, the Percent Effect in assay [6] is 13.9%; in the assay listed under Homo sapiens it was 16.4%; in assay [7], 5.29%; in assay [8], 3.85%; in assay [9], -9.11%.

As to `CS(=O)(=O)NC[C@]12COC[C@H]1CN(CC1CCCC1)C2`, the Percent Effect in assay [1] is -4.19%; in assay [2], 5.41%; in assay [3], 8.19%; in assay [4], -4.23%; in the assay on Trypanosoma cruzi, -4.79%; in [5], 1.59%. The Percent Effect in assay [6] is 20.1%; in the assay filed under Homo sapiens it was 0.262%; in assay [7], 2.16%; in assay [8] it was 7.69%; in assay [9] it was 0.895%.

Source of the values: ChEMBL document CHEMBL3988442, “University of Dundee, Small-Polar-MMV Screening Library” (2021).
